# TRHR agonist – TRH receptor (human) agonism; P34981; TRHR cells, calcium flux fluo-8, FDSS agonist mode; activation, % at 2 µM; 360,000 compounds, 0.18% hits; AID 493084
#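 Steps: seed TRHR cells overnight; add fluo-8 no-wash Ca dye, RT 30 min–1.5 h; record 10 s baseline; pin-transfer compounds; monitor fluorescence 1 cycle/s for the agonist window. Calcium increases flag candidate agonists.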
# D1 antagonist – human D1 dopamine receptor antagonism. 360,000 compounds, 3.2% hits. P21728. activity change, negative = inhibition, % at 10 µM. HEK293 TREx D1 cells, calcium flux, dopamine EC80; hits give low values; in the data active = activity change below about -30%
# Target sequence (P21728 whole entry, looked up): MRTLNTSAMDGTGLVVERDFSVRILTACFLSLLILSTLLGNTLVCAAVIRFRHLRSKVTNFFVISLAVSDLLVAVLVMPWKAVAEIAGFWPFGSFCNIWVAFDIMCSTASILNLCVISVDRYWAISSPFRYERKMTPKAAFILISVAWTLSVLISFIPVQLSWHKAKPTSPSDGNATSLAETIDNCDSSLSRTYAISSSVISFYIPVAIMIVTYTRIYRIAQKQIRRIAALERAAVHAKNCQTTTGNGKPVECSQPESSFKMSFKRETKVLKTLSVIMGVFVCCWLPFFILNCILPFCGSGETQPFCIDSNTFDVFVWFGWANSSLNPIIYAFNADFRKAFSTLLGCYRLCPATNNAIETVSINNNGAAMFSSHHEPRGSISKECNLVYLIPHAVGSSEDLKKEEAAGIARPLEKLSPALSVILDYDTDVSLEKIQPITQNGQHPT
#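 Calcium flux readout: force-coupled, inducible Hek293 Trex D1 line, cells induced overnight at 30 C with tetracycline, dye-loaded 30–90 min at RT. Antagonism scored against EC80 dopamine challenge given 180 s after compound.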
# TRHR enhancer – TRH receptor (human) allosteric enhancement. TRHR cells, fluo-8 calcium fluorescence, EC20 TRH enhancement. enhancement, % at 2 µM. 360,000 compounds, 0.66% hits. AID 493056; in the data active = enhancement above about 30%
#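 TRHR-expressing cells loaded with fluo-8 calcium dye were read kinetically (ex 480/em 530) during compound addition, then stimulated with an EC20 of TRH (10 nM final). Enhancement of the Gq-mediated intracellular calcium response was scored.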
# D1 ag – agonists of human D1 dopamine receptor. activation, % at 2 µM. P21728. AID 504660. 360,000 compounds, 1% hits. HEK293 T-REx D1 cells, calcium flux, agonist mode
#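 Inducible HEK293 T-REx D1 cells, force-coupled to calcium signalling, were plated at 4000 cells/well with tetracycline and held overnight at 30 C. After no-wash calcium dye loading, compound-evoked calcium rise over 180 s flagged agonists.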
# D1 potentiator – enhances dopamine response at the human D1 receptor. HEK293 TREx D1 cells, calcium flux, dopamine EC20 potentiation. potentiation, % at 10 µM. 360,000 compounds, 0.036% hits; in the data active = potentiation above about 30%
# Numbers stand for hits; n = inactive; x = not tested or not shown; ! = a repeat was not active. Only some compounds are listed: those with a hit (about 4.6% of all), similar ones and a draw of the others. Cut-off read from the data, not from the text of the source, unless noted: active = activation above about 30%; inactive = the rest.
SMILES,TRHR agonist,D1 antagonist,TRHR enhancer,D1 ag,D1 potentiator
Cc1cc(C)cc(NC(=O)CSCc2cc(=O)c3cc(Cl)ccc3[nH]2)c1,n,n,n,n,n
O=c1c2ccccc2sn1-c1cc(S(=O)(=O)N2CCOCC2)ccc1N1CCCC1,n,n,n,89.5,n
COc1ccc(Cn2ccnc2SCC(=O)NC2CCCC2)cc1,n,-67!,n,n,n
Cc1ccc(S(=O)(=O)N2CCOCC2)cc1NC(=O)COC(=O)CCn1c(C)csc1=O,n,n,n,n,n
Cc1ccc2nc(-c3c[nH]c4ccccc34)c(Nc3ccccc3C)n2c1,n,n,n,n,n
CCc1nc2ccc(C(=O)NCc3ccc(SC)cc3)cc2nc1CC,n,n,n,n,n
COc1ccc(-n2c(SCC(=O)N3CCC(C)CC3)nc3c([nH]c4ccccc43)c2=O)cc1,n,n,n,n,n
Cc1sc2nc(SCC(=O)N3CCCC3)[nH]c(=O)c2c1C,n,-33.5,n,n,n
O=C(NCc1ccccn1)c1n[nH]c(=O)c2ccccc12,n,n,n,n,n
Cc1ccc(N2CCN(C(=O)c3cn(C)c4ccc(S(=O)(=O)N(C)C)cc4c3=O)CC2C)cc1 (stereo not given),n,n,n,n,n
COc1ccccc1CNc1ncnc2c1nnn2C,n,x,n,n,n
COc1ccc(C2C(C(=O)c3ccccc3)N3c4ccccc4C=CC3C2[N+](=O)[O-])cc1 (stereo not given),n,n,n,41.2,n
COC(=O)C(C)(C)ONC(=O)Nc1ccccc1[N+](=O)[O-],n,n,31,n,n
CCCN1CCN(CCCNC(=O)CN2C(=O)c3cccnc3Oc3ccc(Cl)cc32)CC1,n,n,n,n,n
COc1ccc(-c2nc(CN3CCC(C(=O)NCCc4ccccc4)CC3)c(C)o2)cc1OC,n,n,n,n,n
Cc1ccc(S(=O)(=O)c2nc(-c3cccc(Br)c3)oc2N2CCCCCC2)cc1,n,n,n,n,n
O=[N+]([O-])c1ccc(N2CCN(Cc3cccc([N+](=O)[O-])c3)CC2)cc1,n,-40,n,n,n
CCc1ccc(S(=O)(=O)c2cnc3ccc(OC)cc3c2N2CCCC(C)C2)cc1 (stereo not given),n,-56,n,n,n
C=C1CC2C(CCC3(C)C2CCC3(O)C(C)=O)C2(C)CCC(=O)C=C12 (stereo not given),n,-51,n,n,n
CCN(CC)CCNC(=O)c1ccc(NC(=O)c2ccc(COc3ccccc3)cc2)cc1,n,n,n,n,n
Cc1cc(C)cc(-n2ccnc(NCc3ccc(F)cc3)c2=O)c1,n,n,n,n,n
COc1ccc(CCN2C(=O)N(c3ccc(F)cc3)C(=O)C2CC(=O)Nc2ccccc2)cc1 (stereo not given),n,n,n,n,n
CC(NC(=O)CSc1n[nH]c(N)n1)c1ccccc1 (stereo not given),n,n,n,n,x
COC(=O)CSc1nc2sc3c(c2c(=O)n1-c1ccccc1C)CC(C)(C)OC3,n,n,n,n,n
CC(=O)Nc1cccc(NC(=O)Nc2cccc(F)c2)c1,n,n,n,n,n
SMILES,TRHR agonist,D1 antagonist,TRHR enhancer,D1 ag,D1 potentiator
CC(=O)c1ccc(C(=O)N(Cc2cccnc2)c2nc3c(C)c(C)ccc3s2)cc1,n,x,n,n,n
CCc1c(C)c2cc(Cl)c(O)c(CN(C)C)c2oc1=O,n,n,n,n,n
CCN(CC)C(=O)Cn1c(=O)n(-c2ccc(Cl)cc2)c(=O)c2c3c(sc21)CCC3,n,n,n,n,n
O=C(O)c1cccc(N2C(=O)c3cccc4c(Cl)ccc(c34)C2=O)c1,n,n,n,n,n
Oc1ccc(Br)cc1/C=N/Nc1nc(N2CCCCC2)nc(N2CCOCC2)n1,n,n,n,n,n
COc1ccc(OC)c(-n2nnnc2SCC(=O)Nc2ccccc2N2CCOCC2)c1,n,-34,n,n,n
CCOc1ccc(-c2c(C(=O)N/N=C/c3ccc(C)cc3)nnn2-c2nonc2N)cc1,n,n,n,44,n
O=C(NCCN1CCN(c2ccccc2)CC1)Nc1ccccc1Br,n,-32.7!,n,n,n
COc1ccc(C(=O)NCCSc2c(C)[nH]c3ccccc23)cc1,n,n,n,n,n
Cc1ccc(OCCn2c(C)nc3ccccc32)cc1,n,-45,n,n,n
COc1ccc(-n2cc(CNC3CCC(O)CC3)c(-c3cccc(F)c3)n2)cc1 (stereo not given),n,n,n,36,n
CN1CCN(C2=Cc3cc(Cl)ccc3Sc3cc(F)ccc32)CC1,n,n,n,n,n
Cn1c(Nc2ccccc2)nc2ccccc21,n,-46,n,n,n
Nc1nc2ccc(N3CCOCC3)cc2s1,n,-33.8,n,n,n
CCCCn1c(-c2csc(CCC)c2)n[nH]c1=S,n,n,n,56.9,n
C=CCC(Nc1ccccc1)c1ccc(OC)c(OC)c1 (stereo not given),n,-40,n,n,n
CC1=C(C(=O)NCc2ccc(Cl)cc2)C2(CCCCCC2)OC1=O,n,n,n,44.9,n
CCc1cccc(NC(=O)CCCSc2nc3ccccc3[nH]2)c1,n,-35.9,n,n,n
COc1ccc(C(=O)n2nc(-c3ccco3)nc2N)cc1OC,n,n,n,n,n
CCOc1ccc(CONS(=O)(=O)c2ccc(NC(C)=O)cc2)cc1Cl,n,n,n,69,n
Cc1ccccc1OCCOC(=O)c1ccc(S(=O)(=O)N2CCCC2)cc1,n,-30.8,n,n,n
Cc1ccc(Cl)c(OCCCCN(C)Cc2ccccc2)c1,n,n,n,n,n
Cc1cc(C)cc(-n2c(SCC(=O)N3CCOCC3)nc3c([nH]c4ccccc43)c2=O)c1,n,n,n,n,n
N#Cc1sc2nc(-c3cccs3)cc(-c3ccc(Cl)cc3)c2c1N,n,-32,n,n,n
COc1ccc(-c2cc(CCCC(=O)NCCc3ccc(OC)cc3OC)no2)cc1,n,-44,n,n,n
SMILES,TRHR agonist,D1 antagonist,TRHR enhancer,D1 ag,D1 potentiator
C[C@H](NC(=O)[C@H]1N2C(=O)c3ccccc3C2SC1(C)C)C(=O)N1CCC[C@H]1CO (stereo not given in full),n,n,n,40,n
COC(=O)c1sc2ccccc2c1S(=O)(=O)N1CCN(c2ccc(C(C)=O)cc2)CC1,n,n,n,n,n
Cc1ccc(N(C)S(=O)(=O)c2ccc(-c3cnc(C4CC4)o3)cc2)cc1,n,-32!,n,n,n
O=C(NCc1ccccn1)c1n[nH]c2ccccc12,n,n,39.2,n,n
O=C(NCc1cccc(F)c1)C1CCN(c2nn3cc(-c4ccc(F)cc4)nc3s2)CC1,n,n,n,n,n
CN(C)CCCN(C(=O)c1ccc2c(c1)OCCO2)c1nc2cc3c(cc2s1)OCO3,n,n,n,n,n
CCCCNC(=O)Cn1c(=O)cc(C)c2c(C)nn(-c3ccc(CC)cc3)c21,n,n,n,n,n
Cc1noc(-c2ccc(-c3noc(-c4cccc(F)c4)n3)cc2)n1,n,n,n,n,n

# Screening data as filed in PubChem.
